Among all 320,000 compounds or so, about 22,000 (6.9%) were called active. Inconclusive results (about 27%) are left out. Shown is part of a subset that was picked to be rich in actives. Unmarked numbers belong to inactive results. The call rests on the fitted dose curve; in most records, active means well fitted inhibition curve with a large enough effect; inconclusive means small, poorly fitted or top-dose-only effect, or another doubt; inactive means no such curve, though single readings can be large or run the other way.
On the % scale 0 is the no-effect control and ±100 the full control effect; potency means the concentration at half of the fitted maximal effect.

This experiment can be described thus: Primary qHTS for delayed death inhibitors of the malarial parasite plastid, 96 hour incubation. The settings on record: P. falciparum luciferase reporter growth; series mostly up to 28.7 µM; activity change, negative = inhibition: at the top concentration. Summed up:
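Compounds incubated with erythrocytes infected by luciferase-expressing P. falciparum (2% hematocrit, 0.05% parasitemia final) for 96 hours, 37 C in 5% CO2. Growth inhibition scored as decreased luciferase luminescence.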
Consider `N#Cc1ccc(OCC(=O)NC(=O)NC2CCS(=O)(=O)C2)cc1` (centres undefined), for which the “activity change, negative = inhibition” value was 2.04%.

On to `COc1ccc(C2N=C(N)N=C(N)N2c2ccccc2)cc1OC` (centres undefined), for which the Potency was 2.62 µM (active).

With `O=C(Nc1ccc(OCC(=O)N2CCOCC2)cc1)c1cc(F)c(F)cc1Cl`, the “activity change, negative = inhibition” value was -15.8%.

On to `COc1ccc(C(=O)N2CCC(C(=O)Nc3ccc(C)cc3)CC2)cc1`, for which the “activity change, negative = inhibition” value was -19.5%.

`CCCCN(CC)C(=O)c1ccc2c(c1)OCO2`: the “activity change, negative = inhibition” value was 0%.

For the compound `O=C(Cn1cnc2ccccc21)Nc1ccccc1-c1ccccc1`, the “activity change, negative = inhibition” value is -28.3%.

Regarding `Cc1cc(C)cc(OCC(=O)OCC(=O)NC2CCCC2)c1`, the “activity change, negative = inhibition” value was -18.5%.

As to `COc1ccccc1NC(=O)C(C)OC(=O)CC1CCCC1` (centres undefined), the “activity change, negative = inhibition” value is 30.8%.

Regarding `Cc1ccc(S(=O)(=O)N2CCN(C)CC2)cc1C(=O)NC1CCCCC1`, the “activity change, negative = inhibition” value is -14.8%.

Consider `O=C(Nc1ccc(Cl)cc1)Nc1nnc(/C=C/c2ccccc2)s1`, for which the Potency was 13.1 µM (active).

Take `O=C(N/N=C/c1ccccn1)c1ccc(S(=O)(=O)N2CCCCCC2)cc1`: the “activity change, negative = inhibition” value was 1.52%.

For the compound `C#CCOCCOCCOCCNc1nc(N2CCN(C(=O)[C@H](CCCCN)n3cc(CCC(=O)O)nn3)CC2)nc(N2CCN(C(=O)[C@H](CCCCN)n3cc(CC(C)O)nn3)CC2)n1` (some centres undefined), the “activity change, negative = inhibition” value was 87.4%.

`CCN(CC(=O)Nc1c(F)cccc1F)C(=O)C1CCC1`: the “activity change, negative = inhibition” value is 12.3%.

`COc1ccc(S(=O)(=O)N(C)CC(=O)NCCCN2CCOCC2)cc1Cl`: the “activity change, negative = inhibition” value was 28.2%.

Consider `COc1ccccc1CN1CC(C(=O)NCCc2cn[nH]c2)CCC1=O` (centres undefined), for which the “activity change, negative = inhibition” value is 13.9%.

As for `CCOC(=O)c1c(C)[nH]c(C)c1S(=O)(=O)N(C)CC(=O)Nc1ccccc1C`, the “activity change, negative = inhibition” value was -0.876%.

Take `Cc1[nH][nH]c(=O)c1C(c1ccc2c(c1)OCO2)c1c(C)[nH][nH]c1=O`: the “activity change, negative = inhibition” value is 19%.

Turning to `O=C(COc1cccc(Cl)c1)NCc1ccccc1`, the “activity change, negative = inhibition” value is -11.8%.

Regarding `COc1cc(NC(=O)c2cncc(-c3ccc(C#N)cc3)c2)cc(C(=O)Nc2cccc(C(F)(F)F)c2)c1`, the Potency is 6.57 µM (active).

On to `CCOCCCNC(=O)c1c[nH]c2cc(C)ccc2c1=O`, for which the “activity change, negative = inhibition” value is -28.2%.

For the compound `COc1ccc(CCNC(=O)COC(=O)Cc2cccc(F)c2)cc1`, the “activity change, negative = inhibition” value is 11.3%.

For `CC1CN(C(=S)Nc2cccc(F)c2)CC(C)O1` (centres undefined), the “activity change, negative = inhibition” value is -26.1%.

In the case of `Cc1c(C(=O)NC(C)C2CC3CCC2C3)cccc1[N+](=O)[O-]` (centres undefined), the “activity change, negative = inhibition” value is 0.444%.

Consider `CN(Cc1ccccc1)C(=O)c1cccc(C(=O)N(C)Cc2ccccc2)c1`, for which the Potency was 13.1 µM (active).

On to `COc1cc(OC)cc(C(=O)NCCCn2ccnc2)c1`, for which the “activity change, negative = inhibition” value was 30.8%.

As for `COc1cccc(CN(C)CC(=O)Nc2sc3c(c2C#N)CCC3)c1`, the “activity change, negative = inhibition” value is -16.4%.

As for `O=C(NNC(=O)C1CCC1)c1ccccc1`, the “activity change, negative = inhibition” value is 11.8%.

Regarding `COc1ccc(-c2cc(-c3ccc(N)cc3)nc(N)c2C#N)cc1OC`, the “activity change, negative = inhibition” value was 5.39%.

For the compound `COc1ccc(NC(=O)CN(C)C(=O)CNC(=O)C2CCCCC2)cc1`, the “activity change, negative = inhibition” value was 1.78%.

Turning to `CCOc1ccc(NC(=O)CN(C)C(=O)c2c(C)noc2C)cc1OCC`, the “activity change, negative = inhibition” value is 14.5%.

As to `O=C(Nc1ccc(S(=O)(=O)Nc2nccs2)cc1)c1cc(=O)[nH]c2ccccc12`, the “activity change, negative = inhibition” value was 16.1%.

For `CC(C)[C@H](NC(=O)N1CCn2c1nc1ccccc12)C(=O)NCc1ccc2c(c1)OCO2`, the “activity change, negative = inhibition” value is 1.93%.

With `CCCc1ccc(OCC(O)CN2CCN(CCO)CC2)cc1` (centres undefined), the Potency is 10.4 µM (active).

Regarding `Cc1nnc(Sc2nc3c(c(=O)[nH]c(=O)n3C)n2Cc2ccccc2)s1`, the “activity change, negative = inhibition” value was -11.4%.

For `Cc1ccc(CN2C(=O)CCC2C(=O)NCCCN2CCCCC2C)cc1` (centres undefined), the “activity change, negative = inhibition” value was 200%.

With `CCOc1c(OC)cc(C2C(C#N)=C(N)Oc3n[nH]c(-c4ccncc4)c32)cc1OC` (centres undefined), the “activity change, negative = inhibition” value was 16.2%.

Regarding `COc1ccc(S(=O)(=O)N2CCOCC2)cc1NC(=O)Cc1c(F)cccc1Cl`, the “activity change, negative = inhibition” value was -12.3%.

On to `CCOc1ncccc1C(=O)NNC(=O)c1cccc(S(=O)(=O)Nc2ccccc2OC)c1`, for which the “activity change, negative = inhibition” value is 9.01%.

On to `Cc1ccc(-c2c[n+](CC(=O)Nc3ccccc3)c3n2CCC3)cc1`, for which the Potency was 3.7 µM (active).

Take `O=C(NCCS(=O)(=O)NCc1ccc(Cl)cc1)c1ccccc1`: the “activity change, negative = inhibition” value was 46.1%.

For the compound `COC(=O)c1ccc(COC(=O)c2c(C)nn(Cc3ccccc3Cl)c2Cl)o1`, the “activity change, negative = inhibition” value is -79.4%.

Take `NS(=O)(=O)c1ccc(NC(=S)NC(=O)c2cccc(Br)c2)cc1`: the Potency was 13.1 µM (active).

For `COc1ccccc1N1CCN(C(=O)CCS(=O)(=O)c2ccc3c(c2)NC(=O)C(C)S3)CC1` (centres undefined), the “activity change, negative = inhibition” value is 102%.

In the case of `CCCCN(C(=O)C1CCC1)c1c(N)n(Cc2ccccc2)c(=O)[nH]c1=O`, the “activity change, negative = inhibition” value is -5.05%.

Consider `CCOC(=O)Cc1csc(NC(=O)CSc2ccc(Br)cc2)n1`, for which the Potency was 2.62 µM (active).

Take `Cn1c(=O)n(C)c2cc(C(=O)Nc3ccc(Br)cc3)ccc21`: the “activity change, negative = inhibition” value was 9.04%.

Turning to `Cc1cc([N+](=O)[O-])ccc1NCc1cccc([N+](=O)[O-])c1`, the Potency is 10.4 µM (active).

For the compound `O=c1[nH]c(N2CCOCC2)nc2ccccc12`, the “activity change, negative = inhibition” value was 10.7%.

On to `COc1ccc(NC(=O)C(C)N2c3cccc4cccc(c34)S2(=O)=O)c(OC)c1` (centres undefined), for which the Potency is 2.94 µM (active).

Consider `O=S(=O)(c1cnccc1N1CCN(/N=C/c2ccc(Br)cc2)CC1)N1CCCCC1`, for which the “activity change, negative = inhibition” value is 123%.

In the case of `CC1CCCCN1CCCNc1ccc(C(CC(N)=O)NC(=O)c2ccccc2)cc1[N+](=O)[O-]` (centres undefined), the “activity change, negative = inhibition” value is -34.8%.

Consider `Cn1cnnc1SCc1nnc(-c2ccccc2Br)o1`, for which the “activity change, negative = inhibition” value is 22.1%.

In the case of `O=C(C1=C[C@H](c2coc3ccccc3c2=O)C[C@H](OCc2ccc(CO)cc2)O1)N1CCOCC1`, the “activity change, negative = inhibition” value was -21.6%.

As for `Cc1cccc(C)c1NC(=O)CSc1ccc([N+](=O)[O-])cn1`, the “activity change, negative = inhibition” value was -13.6%.

The record behind these values is PubChem BioAssay AID504834 (National Center for Advancing Translational Sciences (NCATS), 2011).
